Measured values published in PubChem BioAssay.
Values joined by “and” are separate entries in the source; they are usually repeats but may differ in a detail not shown here. Identical values can stand only once. The source holds several records for some structures; these can differ, active in one and inactive in another. Active and inactive are the calls of the source. Unless noted, no rule for the calls is given here.

Columns and labels:
[1] = polyglutamine-triggered caspase-3 activation inhibitors, cell-based (AID 1583); conditions: polyglutamine-induced caspase-3 activation, cell assay; stronger effect = higher value;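 tested at 10 µM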
[2] = suppressors of polyQ aggregation in yeast, 75Q-TubU reporter (AID 1593); conditions: Yeast 75Q polyglutamine aggregation reporter
[3] = circadian clock period modulators, cell-based, LOPAC library, luminescence reporter (AID 2774); conditions: circadian reporter cells, at 7 µM, actives lie on both sides;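 also: values are relative to mean of DMSO wells on each plate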
[4] = Cy5 fluorescence quenching or enhancement artefacts, artefact control for HCV NS3 helicase inhibitor project, biochemical, LOPAC1280 (AID 687037); conditions: Cy5-DNA-NS3h complex fluorescence interference counterscreen
[5] = stimulators of nuclear beta-catenin in C2C12, primary screen, imaging, WNT3A-conditioned medium, mouse C2C12, NPC library (AID 1117326; in the data active = nuclear beta-catenin stimulation mostly above about 4.2%, no sharp cut-off; inactive = mostly below about 10%); conditions: stronger effect = higher value
[6] = stimulators of insulin release from INS-1E, primary screen, cell-based, 5 mM glucose, NPC library (AID 1117329;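 active = compound raises insulin release from rat beta cells at 5 mM glucose, no numeric limit stated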); conditions: rat INS-1E insulin secretion, at 10 µM, stronger effect = higher value
[7] = growth inhibition of GSK3B-pretreated HCT116 cells – cell-based, CellTiter-Glo, 0.2 to 20 µM (AID 1117336;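 active = compounds lowering colon cancer cell viability after pretreatment blocking the GSK3B kinase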); conditions: HCT116 viability after GSK3B inhibitor, at 20 µM, stronger effect = higher value
[8] = inhibition of endothelial tube formation, primary screen, imaging, VEGF stimulated, CD31 staining, tube area, NPC library (AID 1117340;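 active = compound that reduces growth-factor-driven endothelial tube area in a mixed cell culture, no cutoff stated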); conditions: VEGF-stimulated ADSC/ECFC co-culture, at 10 µM, stronger effect = higher value
[9] = glucagon-like peptide 1 release enhancers, primary assay, NCI-H716 cell line, NPC library (AID 1117341;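 active = compound raises GLP1 secretion from the human gut endocrine cells, with no numeric limit stated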); conditions: NCI-H716 cells, at 10 µM, stronger effect = higher value
[10] = HCT116 colon cancer cell growth inhibition, primary screen, CellTiter-Glo luminescence, NPC library (AID 1117342;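 active = compounds that lower survival of HCT116 colon cancer cells in the luminescence readout, no numeric limit stated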); conditions: at 20 µM (top of the series)
[11] = CellTiter-Glo luminescent readout of SW480 viability loss, NPC library primary (AID 1117343;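 active = compounds that lower viability of the colon cancer cells in the luminescence readout, with no numeric limit stated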); conditions: CellTiter-Glo luminescence; at 20 µM (top of the series)
[12] = decreased DLD-1 cellular survival, CellTiter-Glo luminescent readout, NPC compound collection, primary HTS (AID 1117346;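 active = compounds that lower survival of DLD-1 colon cancer cells in the luminescence readout, no cutoff given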); conditions: DLD-1 viability, CellTiter-Glo luminescence; at 20 µM (top of the series)
[13] = target: 6-phosphogluconate dehydrogenase, decarboxylating (Homo sapiens) (UniProt P52209); assay: 6PGD enzyme inhibitors, primary screen, biochemical, human, recombinant enzyme, NADPH absorbance (AID 1159550;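 active = at least 20% inhibition of 6-phosphogluconate dehydrogenase activity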); conditions: recombinant 6PGD, NADPH absorbance 341 nm; at 10 µM; stronger effect = higher value
6-phosphogluconate dehydrogenase, decarboxylating (Homo sapiens), sequence (P52209 whole entry, looked up): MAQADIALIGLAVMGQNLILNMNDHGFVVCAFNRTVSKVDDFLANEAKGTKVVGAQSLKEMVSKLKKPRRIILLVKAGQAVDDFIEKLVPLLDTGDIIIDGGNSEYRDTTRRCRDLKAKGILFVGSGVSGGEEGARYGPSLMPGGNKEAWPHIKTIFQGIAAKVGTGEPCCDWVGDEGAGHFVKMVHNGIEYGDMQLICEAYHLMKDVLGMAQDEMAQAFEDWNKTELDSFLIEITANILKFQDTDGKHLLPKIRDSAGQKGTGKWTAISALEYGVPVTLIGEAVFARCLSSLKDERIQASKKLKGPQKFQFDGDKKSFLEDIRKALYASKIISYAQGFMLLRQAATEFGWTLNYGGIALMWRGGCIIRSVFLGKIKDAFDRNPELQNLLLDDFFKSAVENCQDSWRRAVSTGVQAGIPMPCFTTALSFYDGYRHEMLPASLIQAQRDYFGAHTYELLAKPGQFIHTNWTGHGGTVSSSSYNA

[14] = differential killing of epithelial or mesenchymal cells, primary screen, imaging, PC-3E GFP, TEM4-18 mCherry, co-culture (AID 1345086;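 active = compounds killing one labelled cell type while sparing the other, by normalised counts and ratio limits, not self-fluorescent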;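 as to all read-outs here: cells exposed to compound for 72 h before imaging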;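 as to red/green cell ratio (normalised): normalised mesenchymal count divided by normalised epithelial count so high means epithelial killing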); conditions: imaging cell counts, at 1 µM; for red/green cell ratio (normalised): actives lie on both sides
[15] = tested on: Aerobactin synthetase IucA (Klebsiella pneumoniae hvKP1); assay: Biochemical IucA enzyme inhibition primary screen of the Spectrum library (AID 1346200); conditions: malachite green pyrophosphate, A620, at 8 µM, stronger effect = lower value;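 also: 100% = wells without compound and 0% = wells lacking enzyme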
[16] = survival rescue of mitochondrial mutant cells in low glucose, primary screen, MELAS cybrids, Rieske KO mouse fibroblasts, CellTiter-Glo (AID 1508586;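 active = mean z-score across replicates of 1.96 or higher in either the MELAS or the Rieske mutant cell line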;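 also: z relative to plate mean and SD of compound and empty wells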)
[17] = target: NAD(+) hydrolase SARM1 (Homo sapiens) (UniProt Q6SZW1); assay: SARM1 TIR NADase inhibitors, cell lysate, NAD-Glo luminescence (AID 1508614;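 active = compound whose remaining NAD level is above about 45 nM, limit read from the data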;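 also: higher remaining NAD means stronger inhibition of SARM1 NADase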); conditions: SAM-TIR HEK293T lysate NADase, at 1 µM, stronger effect = higher value
NAD(+) hydrolase SARM1 (Homo sapiens), sequence (Q6SZW1 whole entry, looked up, the tested form may be a part): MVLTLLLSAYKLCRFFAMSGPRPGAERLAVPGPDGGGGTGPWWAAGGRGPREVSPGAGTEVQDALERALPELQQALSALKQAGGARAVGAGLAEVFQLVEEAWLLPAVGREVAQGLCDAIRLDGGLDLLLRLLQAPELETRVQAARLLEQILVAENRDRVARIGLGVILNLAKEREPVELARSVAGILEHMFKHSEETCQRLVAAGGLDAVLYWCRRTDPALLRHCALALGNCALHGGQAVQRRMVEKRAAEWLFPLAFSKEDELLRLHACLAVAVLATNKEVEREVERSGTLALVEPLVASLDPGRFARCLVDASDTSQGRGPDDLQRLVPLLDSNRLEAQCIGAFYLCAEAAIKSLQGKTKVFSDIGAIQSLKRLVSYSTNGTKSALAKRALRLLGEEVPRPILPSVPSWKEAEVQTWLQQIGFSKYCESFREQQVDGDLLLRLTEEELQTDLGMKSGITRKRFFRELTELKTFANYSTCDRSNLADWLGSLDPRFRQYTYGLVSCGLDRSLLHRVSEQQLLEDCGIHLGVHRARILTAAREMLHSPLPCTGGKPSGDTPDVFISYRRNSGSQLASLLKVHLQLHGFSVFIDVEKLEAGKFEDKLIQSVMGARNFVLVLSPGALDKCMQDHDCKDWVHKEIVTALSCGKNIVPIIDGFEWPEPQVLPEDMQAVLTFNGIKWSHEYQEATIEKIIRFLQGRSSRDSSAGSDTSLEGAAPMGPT

[18] = target: Mitogen-activated protein kinase 7 (Homo sapiens) (UniProt Q13164); assay: ERK5 transactivation activators in reporter cells, primary screen, cell-based, HTS (AID 1508626;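 active = luciferase signal above three times the same-plate solvent-only control wells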;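 also: luciferase driven by Gal4-ERK5 fusion binding five Gal4 sites before minimal TATA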); conditions: HeLa Gal4-ERK5 transactivation, 18 h, at 5 µM, stronger effect = higher value
Mitogen-activated protein kinase 7 (Homo sapiens), sequence (Q13164 whole entry, looked up, the tested form may be a part): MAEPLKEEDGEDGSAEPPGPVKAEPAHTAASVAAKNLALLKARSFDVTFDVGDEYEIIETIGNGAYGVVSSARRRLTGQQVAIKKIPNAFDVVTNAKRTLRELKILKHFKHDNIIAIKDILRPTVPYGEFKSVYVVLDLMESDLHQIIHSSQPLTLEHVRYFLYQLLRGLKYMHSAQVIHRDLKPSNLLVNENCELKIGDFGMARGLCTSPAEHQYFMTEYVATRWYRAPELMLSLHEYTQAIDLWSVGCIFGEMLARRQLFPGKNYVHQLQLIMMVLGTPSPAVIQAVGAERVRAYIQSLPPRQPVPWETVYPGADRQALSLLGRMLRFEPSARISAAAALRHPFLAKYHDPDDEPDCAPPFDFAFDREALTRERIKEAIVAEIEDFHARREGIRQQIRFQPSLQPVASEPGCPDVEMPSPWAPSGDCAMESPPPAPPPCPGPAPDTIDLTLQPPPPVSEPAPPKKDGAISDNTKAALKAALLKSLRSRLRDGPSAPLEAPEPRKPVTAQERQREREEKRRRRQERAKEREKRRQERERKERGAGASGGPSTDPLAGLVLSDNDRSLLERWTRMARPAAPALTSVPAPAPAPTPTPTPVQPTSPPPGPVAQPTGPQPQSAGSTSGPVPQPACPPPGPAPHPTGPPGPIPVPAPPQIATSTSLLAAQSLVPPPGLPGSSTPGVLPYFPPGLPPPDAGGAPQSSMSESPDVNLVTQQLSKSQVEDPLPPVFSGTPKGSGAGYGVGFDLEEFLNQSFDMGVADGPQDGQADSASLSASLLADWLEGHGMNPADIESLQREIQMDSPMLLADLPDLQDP

[19] = viability rescue of complex I mutant cybrids, primary screen, cell-based, galactose medium, ATP luminescence (AID 1645843;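 active = z-score of at least 1.8 in each of two replicates, scored against plate mean and spread of sample wells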;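 also: positive z means more ATP and so rescue of galactose-driven cybrid death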); conditions: complex I mutant cybrid cells, 72 h, stronger effect = higher value
[20] = sensitizers of A549 cells to miR-34 induction, primary screen, imaging, A549 dox-inducible miR-34, nuclei and caspase counts (AID 1347080;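 active = compounds whose cell count with miR-34 switched on is under 0.7 times the count with it off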); conditions: A549 miR-34 inducible, Hoechst nuclei count, 48 h
[21] = measured here: epithelial PC-3E GFP cell survival
[22] = measured here: mesenchymal TEM4-18 mCherry cell survival
[23] = MELAS cybrid survival, CellTiter-Glo 48 h, stronger effect = higher value
[24] = Rieske KO mouse fibroblast survival, CellTiter-Glo 72 h
[25] = measured here: total cells without miR-34 induction
[26] = measured here: relative caspase fold change +Dox/-Dox
[27] = measured here: total cells with miR-34 induction, stronger effect = lower value

For `O=P1(N(CCCl)CCCl)NCCCO1` (centres undefined), the inhibition [1] was -14.8%, the score [2] was 0.77 and the period change [3] was 0.185 h (inactive). The fluorescence ratio (interference) [4] was 1 (inactive), the nuclear beta-catenin stimulation ([5]; at 10 µM) was 1% (inactive) and the nuclear beta-catenin stimulation ([5]; stimulation, at 2 µM) was 0.9%. For the same molecule, the insulin secretion stimulation [6] was -1% (inactive), the viability decrease [7] was -1.15% (inactive) and the tube area decrease [8] was 16.1% (inactive). The GLP1 secretion stimulation [9] was 1.6% (inactive), the inhibition of viability [10] was -24.2% (inactive) and the viability decrease (inhibition) [11] was 101% (active). The viability decrease (inhibition) [12] was -8.15% (inactive), the inhibition [13] was -5.23% (inactive) and the red/green cell ratio (normalised) [14] was 1.26 (inactive). For the same molecule, the normalised cell number [14, 21] was 1.18, the normalised cell number [14, 22] was 1.48 and the activity remaining [15] was 120% (inactive). The z-score [16, 23] was 0.187 (inactive) and -0.193 (inactive), the z-score [16, 24] was -0.0217 and -1.38 and the remaining NAD [17] was 10 nM (inactive). The luciferase signal [18] was 84 AU (inactive) and the z-score [19] was 0.055 (inactive) and 0.19 (inactive) and -0.255 (inactive).
With `O=C(CCCCl)c1ccc(F)cc1` the nuclear beta-catenin stimulation ([5]; at 10 µM) was -0.1% (inactive), the nuclear beta-catenin stimulation ([5]; stimulation, at 2 µM) was -0.7% and the insulin secretion stimulation [6] was -0.9% (inactive). The viability decrease [7] was -6.5% (inactive), the tube area decrease [8] was -3.6% (inactive) and the GLP1 secretion stimulation [9] was 0.1% (inactive). The inhibition of viability [10] was 3.2% (inactive), the viability decrease (inhibition) [11] was -14.9% (inactive) and the viability decrease (inhibition) [12] was 5.8% (inactive).
In the case of `CCCC1CCCCN1` (centres undefined), the nuclear beta-catenin stimulation ([5]; at 10 µM) was 0.5% (inactive), the nuclear beta-catenin stimulation ([5]; stimulation, at 2 µM) was 0.1% and the insulin secretion stimulation [6] was -0.9% (inactive). The viability decrease [7] was -0.7% (inactive), the tube area decrease [8] was 2.4% (inactive) and the GLP1 secretion stimulation [9] was 0% (inactive). The inhibition of viability [10] was -0.2% (inactive), the viability decrease (inhibition) [11] was 8% (inactive) and the viability decrease (inhibition) [12] was -1.85% (inactive). The inhibition [13] was 18.6% (inactive).
For `COC(=O)C1=CCCN(C)C1`, the inhibition [1] was 15.1%, the score [2] was 1.73 and the period change [3] was -0.175 h (inactive). For the same molecule, the fluorescence ratio (interference) [4] was 1 (inactive), the nuclear beta-catenin stimulation ([5]; at 10 µM) was 4.2% (inactive) and the nuclear beta-catenin stimulation ([5]; stimulation, at 2 µM) was 2.3%. The insulin secretion stimulation [6] was -0.6% (inactive), the viability decrease [7] was -6.9% (inactive) and the tube area decrease [8] was 25.2% (inactive). For the same molecule, the GLP1 secretion stimulation [9] was -0.8% (inactive), the inhibition of viability [10] was -3.33% (inactive) and the viability decrease (inhibition) [11] was 8.4% (inactive). The viability decrease (inhibition) [12] was -18.9% (inactive), the inhibition [13] was -2.35% (inactive) and the red/green cell ratio (normalised) [14] was 1.16 (inactive). The normalised cell number [14, 21] was 0.91, the normalised cell number [14, 22] was 1.07 and the activity remaining [15] was 112% (inactive). For the same molecule, the z-score [16, 23] was -0.328 (inactive), the z-score [16, 24] was 0.482 and the remaining NAD [17] was 10 nM (inactive). The luciferase signal [18] was 52 AU (inactive) and the z-score [19] was -0.47 (inactive).
For `CN(C)[C@@H]1C(=O)C(C(N)=O)=C(O)[C@@]2(O)C(=O)C3=C(O)c4c(O)cccc4[C@@](C)(O)[C@H]3C[C@@H]12`, the inhibition [1] was 61.6%, the score [2] was 0.85 and the nuclear beta-catenin stimulation ([5]; at 10 µM) was 1% (inactive). For the same molecule, the nuclear beta-catenin stimulation ([5]; stimulation, at 2 µM) was 1.9%, the insulin secretion stimulation [6] was 2.5% (inactive) and the viability decrease [7] was -202% (inactive). For the same molecule, the tube area decrease [8] was 9.8% (inactive), the GLP1 secretion stimulation [9] was -2.8% (inactive) and the inhibition of viability [10] was 12.1% (inactive). The viability decrease (inhibition) [11] was 43.4% (inactive), the viability decrease (inhibition) [12] was 73.3% (active) and the inhibition [13] was -5.09% (inactive). For the same molecule, the red/green cell ratio (normalised) [14] was 0.98 (inactive) and 1.18 (inactive), the normalised cell number [14, 21] was 0.93 and 1.05 and the normalised cell number [14, 22] was 0.91 and 1.24. The activity remaining [15] was 92.7% (inactive), the cell count [20, 25] was 7550 and 8910 and 10100 and the z-score [16, 23] was 4.37 (active) and -3.68 (inactive) and 0.0486. For the same molecule, the z-score [16, 24] was 0.792 and -3.53 and 2.26, the remaining NAD [17] was 10 nM (inactive) and the luciferase signal [18] was 324 AU (active). For the same molecule, the z-score [19] was 2.65 (active).
For `O=c1[nH]c2ccccc2n1C1CCN(CCCC(c2ccc(F)cc2)c2ccc(F)cc2)CC1`, the inhibition [1] was 13.8%, the score [2] was 1.1 and the period change [3] was 0.045 h (inactive). For the same molecule, the fluorescence ratio (interference) [4] was 1 (inactive), the nuclear beta-catenin stimulation ([5]; at 10 µM) was 7.8% (inactive) and the nuclear beta-catenin stimulation ([5]; stimulation, at 2 µM) was 0.2%. The insulin secretion stimulation [6] was 0.4% (inactive), the viability decrease [7] was 98.9% (active) and the tube area decrease [8] was 108% (active). The GLP1 secretion stimulation [9] was -4.5% (inactive), the inhibition of viability [10] was 99.6% (active) and the viability decrease (inhibition) [11] was 102% (active). The viability decrease (inhibition) [12] was 99.3% (active), the inhibition [13] was 13.7% (inactive) and the red/green cell ratio (normalised) [14] was 0.96 (inactive). For the same molecule, the normalised cell number [14, 21] was 1.24, the normalised cell number [14, 22] was 1.19 and the activity remaining [15] was 128% (inactive). The z-score [16, 23] was 0.83 (inactive) and 0.29 (inactive), the z-score [16, 24] was 0.702 and -0.0813 and the remaining NAD [17] was 10 nM (inactive). The luciferase signal [18] was 68 AU (inactive) and the z-score [19] was -1.29 (inactive) and -1.18 (inactive) and -2 (inactive).
With `NCCc1ccc(O)cc1` the inhibition [1] was -15.4%, the score [2] was 1.21 and the period change [3] was 0.035 h (inactive). For the same molecule, the fluorescence ratio (interference) [4] was 1 (inactive), the nuclear beta-catenin stimulation ([5]; at 10 µM) was -0.5% (inactive) and the nuclear beta-catenin stimulation ([5]; stimulation, at 2 µM) was 1.3%. For the same molecule, the insulin secretion stimulation [6] was 1.8% (inactive), the viability decrease [7] was 4.6% (inactive) and the tube area decrease [8] was -10% (inactive). The GLP1 secretion stimulation [9] was -1.8% (inactive), the inhibition of viability [10] was 9.07% (inactive) and the viability decrease (inhibition) [11] was 5.3% (inactive). For the same molecule, the viability decrease (inhibition) [12] was -2.9% (inactive), the inhibition [13] was -11.3% (inactive) and the red/green cell ratio (normalised) [14] was 0.8 (inactive). For the same molecule, the normalised cell number [14, 21] was 1.04, the normalised cell number [14, 22] was 0.83 and the activity remaining [15] was 108% (inactive). For the same molecule, the fold change ([20]; stronger effect = lower value, cell number ratio, induced over uninduced) was 0.965 (inactive), the fold change [20, 26] was 1.32 and the cell count [20, 27] was 10000. The cell count [20, 25] was 10400, the luciferase signal [18] was 52 AU (inactive) and the z-score [19] was 0.68 (inactive).
In the case of `CN(C)[C@@H]1C(=O)C(C(N)=O)=C(O)[C@@]2(O)C(=O)C3=C(O)c4c(O)cccc4[C@@](C)(O)[C@H]3[C@H](O)[C@@H]12`, the inhibition [1] was -0.04%, the score [2] was 0.9 and the nuclear beta-catenin stimulation ([5]; at 10 µM) was -2.3% (inactive). The nuclear beta-catenin stimulation ([5]; stimulation, at 2 µM) was 0.1%, the insulin secretion stimulation [6] was 1.4% (inactive) and the viability decrease [7] was 38.4% (inactive). The tube area decrease [8] was 11.7% (inactive), the GLP1 secretion stimulation [9] was -2.9% (inactive) and the inhibition of viability [10] was 31.6% (inactive). For the same molecule, the viability decrease (inhibition) [11] was 62.8% (active), the viability decrease (inhibition) [12] was 14.3% (inactive) and the inhibition [13] was -7.39% (inactive). For the same molecule, the red/green cell ratio (normalised) [14] was 0.97 (inactive), the normalised cell number [14, 21] was 1.02 and the normalised cell number [14, 22] was 0.99. The activity remaining [15] was 109% (inactive), the fold change ([20]; stronger effect = lower value) was 0.977 (inactive) and 0.919 (inactive) and 0.901 (inactive) and the fold change [20, 26] was 0.839 and 0.936 and 1.89. For the same molecule, the cell count [20, 27] was 8720 and 8430 and 10800, the cell count [20, 25] was 8930 and 9170 and 12000 and the z-score [16, 23] was -3.76 (inactive). For the same molecule, the z-score [16, 24] was -2.32, the remaining NAD [17] was 10 nM (inactive) and the luciferase signal [18] was 92 AU (inactive). The z-score [19] was -1.4 (inactive).
